Out of some 5,500 compounds screened, about 2,000 (36%) were called active. About 18% were inconclusive and are not listed. Cut-off read from the data, not from the text of the source: active = normalized growth mostly below about 0.91 (no sharp cut-off); inconclusive = no clear call, values can overlap the other calls; inactive = mostly above about 0.92. The list shows a part of the results.
Experiment: chemical genetic growth profiling, strain panel (AID 1159580);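 note: tested at 20 µM; growth read once vehicle control cultures reached saturation at 30 °C; 1 = growth at the plate median or of vehicle wells; lower values mean less growth of the strain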
Conditions: growth OD

Measured: normalized growth

NC1=NCCN1CC(=O)O
inactive: S. cerevisiae deletion strains, locus YJR043C, strain POL32, active compounds read low 0.98 | S. cerevisiae deletion strains, locus YJR066W, strain TOR1, active compounds read low 0.989 | S. cerevisiae deletion strains, locus YKL009W, strain mrt4, active compounds read low 0.968 | S. cerevisiae deletion strains, locus YKL068W, active compounds read low 0.986 | S. cerevisiae deletion strains, locus YKL085W, strain MDH1 (second series), active compounds read low 0.983 | S. cerevisiae deletion strains, locus YKL085W, strain MDH1, active compounds read low 0.983 | S. cerevisiae deletion strains, locus YKL160W, strain elf1, active compounds read low 1.04 | S. cerevisiae deletion strains, locus YKL190W, strain CNB1, active compounds read low 0.978 | S. cerevisiae deletion strains, locus YKR001C, strain vps1, active compounds read low 0.989 | S. cerevisiae deletion strains, locus YKR026C, strain gcn3, active compounds read low 1.03 | S. cerevisiae deletion strains, locus YKR091W, strain srl3, active compounds read low 1.01 | S. cerevisiae deletion strains, locus YLL001W, strain dnm1, active compounds read low 0.984 | S. cerevisiae deletion strains, locus YLL026W, active compounds read low 1.01 | S. cerevisiae deletion strains, locus YLL041C, strain sdh2, active compounds read low 1.01 | S. cerevisiae deletion strains, locus YLR027C, strain aat2, active compounds read low 1.02 | S. cerevisiae deletion strains, locus YLR039C, strain RIC1, active compounds read low 0.964 | S. cerevisiae deletion strains, locus YLR058C, strain SHM2, active compounds read low 0.975 | S. cerevisiae deletion strains, locus YLR102C, strain apc9, active compounds read low 0.986 | S. cerevisiae deletion strains, locus YLR113W, strain HOG1, active compounds read low 0.983 | S. cerevisiae deletion strains, locus YLR221C, strain rsa3, active compounds read low 0.987 | S. cerevisiae deletion strains, locus YLR258W, strain gsy2, active compounds read low 0.996 | S. cerevisiae deletion strains, locus YLR262C, strain YPT6 (second series), active compounds read low 1.02 | S. cerevisiae deletion strains, locus YLR262C, strain YPT6, active compounds read low 0.958 | S. cerevisiae deletion strains, locus YLR268W, strain sec22, active compounds read low 0.99 | S. cerevisiae deletion strains, locus YLR320W, strain mms22, active compounds read low 0.957 | S. cerevisiae deletion strains, locus YLR330W, strain CHS5, active compounds read low 1 | S. cerevisiae deletion strains, locus YLR342W, strain FKS1 (second series), active compounds read low 1.01 | S. cerevisiae deletion strains, locus YLR342W, strain FKS1, active compounds read low 1.02 | S. cerevisiae deletion strains, locus YLR357W, strain rsc2, active compounds read low 1.03 | S. cerevisiae deletion strains, locus YLR370C, strain arc18, active compounds read low 1.01 | S. cerevisiae deletion strains, locus YLR371W, strain rom2, active compounds read low 0.996 | S. cerevisiae deletion strains, locus YLR384C, strain iki3, active compounds read low 1.01 | S. cerevisiae deletion strains, locus YLR418C, strain cdc73, active compounds read low 0.995 | S. cerevisiae deletion strains, locus YML016C, strain PPZ1, active compounds read low 0.986 | S. cerevisiae deletion strains, locus YML032C, strain rad52, active compounds read low 0.994 | S. cerevisiae deletion strains, locus YML120C, strain ndi1, active compounds read low 0.998 | S. cerevisiae deletion strains, locus YML124C, strain tub3, active compounds read low 0.995 | S. cerevisiae deletion strains, locus YMR058W, strain fet3, active compounds read low 1.02 | S. cerevisiae deletion strains, locus YMR078C, strain ctf18, active compounds read low 0.994 | S. cerevisiae deletion strains, locus YMR125W, strain sto1, active compounds read low 1.02 | S. cerevisiae deletion strains, locus YMR129W, active compounds read low 1 | S. cerevisiae deletion strains, locus YMR205C, strain PFK2, active compounds read low 1.02 | S. cerevisiae deletion strains, locus YMR223W, strain ubp8, active compounds read low 0.992 | S. cerevisiae deletion strains, locus YMR231W, strain pep5, active compounds read low 1.02 | S. cerevisiae deletion strains, locus YMR307W, strain GAS1, active compounds read low 1.05 | S. cerevisiae deletion strains, locus YNL067W, strain RPL9B, active compounds read low 0.966 | S. cerevisiae deletion strains, locus YNL071W, strain lat1, active compounds read low 0.983 | S. cerevisiae deletion strains, locus YNL153C, strain GIM3, active compounds read low 0.989 | S. cerevisiae deletion strains, locus YNL183C, strain NPR1, active compounds read low 0.919 | S. cerevisiae deletion strains, locus YNL209W, strain ssb2, active compounds read low 1.03 | S. cerevisiae deletion strains, locus YNL233W, strain BNI4, active compounds read low 0.974 | S. cerevisiae deletion strains, locus YNL248C, strain rpa49, active compounds read low 1.03 | S. cerevisiae deletion strains, locus YNL250W, strain rad50, active compounds read low 0.973 | S. cerevisiae deletion strains, locus YNL271C, strain bni1, active compounds read low 0.998 | S. cerevisiae deletion strains, locus YNL298W, strain CLA4, active compounds read low 0.996 | S. cerevisiae deletion strains, locus YNL307C, strain MCK1, active compounds read low 0.993 | S. cerevisiae deletion strains, locus YNL322C, strain KRE1 (second series), active compounds read low 1.02 | S. cerevisiae deletion strains, locus YNR049C, strain mso1, active compounds read low 1.01 | S. cerevisiae deletion strains, locus YNR052C, strain pop2, active compounds read low 0.998 | S. cerevisiae deletion strains, locus YOL006C, strain TOP1, active compounds read low 0.944 | S. cerevisiae deletion strains, locus YOL012C, strain htz1 0.788 | S. cerevisiae deletion strains, locus YOL147C, strain pex11, active compounds read low 0.995 | S. cerevisiae deletion strains, locus YOR001W, strain rrp6, active compounds read low 0.966 | S. cerevisiae deletion strains, locus YOR061W, strain CKA2, active compounds read low 0.958 | S. cerevisiae deletion strains, locus YOR069W, strain VPS5, active compounds read low 0.995 | S. cerevisiae deletion strains, locus YOR070C, strain gyp1, active compounds read low 1.02 | S. cerevisiae deletion strains, locus YOR080W, strain dia2, active compounds read low 1.03 | S. cerevisiae deletion strains, locus YOR083W, strain WHI5, active compounds read low 0.959 | S. cerevisiae deletion strains, locus YOR106W, strain vam3, active compounds read low 1.03 | S. cerevisiae deletion strains, locus YOR136W, strain idh2, active compounds read low 0.986 | S. cerevisiae deletion strains, locus YOR144C, strain elg1, active compounds read low 0.992 | S. cerevisiae deletion strains, locus YOR184W, strain ser1, active compounds read low 1.01 | S. cerevisiae deletion strains, locus YOR231W, strain MKK1, active compounds read low 0.966 | S. cerevisiae deletion strains, locus YOR265W, strain rbl2, active compounds read low 0.994 | S. cerevisiae deletion strains, locus YOR270C, strain vph1, active compounds read low 0.924 | S. cerevisiae deletion strains, locus YOR290C, strain snf2, active compounds read low 1.01 | S. cerevisiae deletion strains, locus YOR316C, strain cot1, active compounds read low 0.989 | S. cerevisiae deletion strains, locus YPL051W, strain arl3, active compounds read low 0.997 | S. cerevisiae deletion strains, locus YPL055C, strain LGE1, active compounds read low 0.918 | S. cerevisiae deletion strains, locus YPL078C, strain atp4, active compounds read low 1.03 | S. cerevisiae deletion strains, locus YPL106C, strain sse1, active compounds read low 1.01 | S. cerevisiae deletion strains, locus YPL240C, strain hsp82, active compounds read low 1.01 | S. cerevisiae deletion strains, locus YPL256C, strain CLN2, active compounds read low 0.953 | S. cerevisiae deletion strains, locus YPR119W, strain clb2, active compounds read low 0.983 | S. cerevisiae deletion strains, locus YPR141C, strain kar3, active compounds read low 0.988 | S. cerevisiae deletion strains, locus YPR163C, strain tif3, active compounds read low 0.986 | S. cerevisiae deletion strains, locus YPR167C, strain met16, active compounds read low 0.993 | S. cerevisiae deletion strains, strain wtn01, active compounds read low 0.995 | S. cerevisiae strains, strain wild type, active compounds read low 0.982

Reference: PubChem BioAssay AID1159580 (chemical genetic matrix, 2015)
